Compound activity (PubChem)
RGS16-Gao HTS = modulators of RGS16 binding to Galphao, primary screen, biochemical, human proteins, multiplexed bead flow cytometry; bead-based flow cytometry RGS16-Galphao binding, fluorescence; actives lie on both sides; binding response (% of control), % at 10 µM; 220,000 tested, 0.38% active;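 further: Galphao activated by GDP with aluminum fluoride before binding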
RGS8-Gao reg = RGS8-Galphao binding modulators, primary screen, biochemical, multiplexed bead flow cytometry. Guanine nucleotide-binding protein G(o) subunit alpha (Homo sapiens), P09471. actives lie on both sides. response (percent of control binding), % at 10 µM. 220,000 tested, 0.34% active; in the data active means response below about 60% or above about 140%; inactive means in between;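 further: Galphao activated as the GDP aluminium fluoride complex binding bead-coupled RGS8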
Target sequence (P09471 whole entry, looked up): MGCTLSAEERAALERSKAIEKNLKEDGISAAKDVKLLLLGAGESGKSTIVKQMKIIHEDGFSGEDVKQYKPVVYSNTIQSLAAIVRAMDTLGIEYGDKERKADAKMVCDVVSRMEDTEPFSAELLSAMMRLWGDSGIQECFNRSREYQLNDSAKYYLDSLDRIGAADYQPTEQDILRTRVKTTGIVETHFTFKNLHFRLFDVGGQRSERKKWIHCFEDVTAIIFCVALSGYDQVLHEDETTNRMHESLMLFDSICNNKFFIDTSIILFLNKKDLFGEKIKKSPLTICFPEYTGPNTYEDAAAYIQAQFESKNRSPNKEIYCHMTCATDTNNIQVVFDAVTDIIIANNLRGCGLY
Avidin bead fluor = green autofluorescence of compounds with avidin beads – biophysical, 488/530 nm, flow cytometry, artefact control, profiling panel. compound fluorescence 488/530 nm; hits give high values. fluorescence (KMESF) at 10 µM. 220,000 tested, 0.38% active; in the data active means fluorescence above about 47
GSH fluor = compound fluorescence on glutathione beads, profiling panel, artefact control, biophysical, 488/530 nm, flow cytometry. GSH beads flow cytometry, compound fluorescence 488/530 nm; hits give high values. AID 1776, 2009. 190,000 tested, 0.25% active. fluorescence (KMESF) at 10 µM; in the data active means fluorescence above about 89;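 further: glutathione beads carrying GST-tagged Bcl family fusion proteins plus one bare bead set; values are compound well signal with DMSO vehicle wells as background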
RGS7-Gao reg = RGS7-Galphao binding modulators, primary screen, biochemical, multiplexed bead flow cytometry; actives lie on both sides; 220,000 tested, 0.35% active; binding response (% of control), % at 10 µM; Guanine nucleotide-binding protein G(o) subunit alpha (Homo sapiens), P09471; in the data active means binding response below about 49% or above about 150%; inconclusive means no clear call, values can overlap the other calls; inactive means in between;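 further: fluorescent Galphao held in activated GDP-AlF4 state binding bead-coupled RGS7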
RGS4-Gao reg = modulators of RGS4 binding to Galphao, primary screen, biochemical, multiplexed bead flow cytometry; actives lie on both sides; binding response (% of control), % at 10 µM; 220,000 tested, 0.33% active; in the data active means binding response below about 49% or above about 150%; inactive means in between;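 further: fluorescent Galphao activated with aluminum fluoride binding bead-coupled RGS4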
RGS-Gao = modulators of RGS–Galpha-o binding, primary screen, biochemical, multiplexed beads, flow cytometry, RGS4/7/8/16/19 | shares compounds with RGS16-Gao HTS | multiplexed bead flow cytometry | RGS4–Galpha-o binding response, % at 10 µM | 1,600 tested, 99% active | AID 1504, 2009;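 further: fluorescently labeled Galpha-o bound to GDP with aluminium fluoride binding biotinylated RGS beads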
Target sequence (P09471 whole entry, looked up): as above
Target sequence (P49798 whole entry, looked up): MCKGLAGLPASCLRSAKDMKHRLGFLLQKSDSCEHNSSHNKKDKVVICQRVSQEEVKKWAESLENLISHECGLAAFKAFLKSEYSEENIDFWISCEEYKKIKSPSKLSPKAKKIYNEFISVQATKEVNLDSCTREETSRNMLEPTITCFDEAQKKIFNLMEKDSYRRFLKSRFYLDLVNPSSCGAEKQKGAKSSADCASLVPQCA
Biotin-avidin = disruption of biotin probe capture by avidin, counter-screen for RGS protein interaction modulators, biochemical, flow cytometry, bead-based. shares compounds with RGS16-Gao HTS. streptavidin beads, fluorescein-biotin binding. inhibition, % at 10 µM. 1,700 tested, under 10 active;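 active means inhibition above 50%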;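 further: median green fluorescence of gated singlet beads compared with DMSO control wells; 0% = DMSO wells and 100% = complete loss of bead fluorescence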
RGS8-Gao single = RGS8-Galphao binding modulators, confirmation, biochemical, multiplexed bead flow cytometry, single concentration; shares compounds with RGS16-Gao HTS; bead-based flow cytometry RGS8-Galphao binding, fluorescence; actives lie on both sides; binding response (% of control), % at 10 µM; 1,700 tested, 3% active; AID 1836, 2009; in the data active means binding response below about 72% or above about 130%; inactive means in between;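 further: Galphao activated as GDP AlF4 complex before binding bead RGS8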
RGS7-Gao confirm = RGS7-Galphao binding modulators, confirmation, biochemical, multiplexed bead flow cytometry, single concentration; shares compounds with RGS16-Gao HTS; bead-based flow cytometry RGS7-Galphao binding; actives lie on both sides; response (percent of control binding), % at 10 µM; 1,700 tested, 7.8% active; AID 1837, 2009; in the data active means response below about 75% or above about 130%; inactive means in between;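 further: fluorescent Galphao activated with GDP and aluminum fluoride binding bead-coupled RGS7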
RGS16-Gao conf = modulators of RGS16-Galphao protein binding, confirmation, biochemical, single concentration, multiplexed bead flow cytometry. AID 1838, 2009. response (% of control binding), % at 10 µM. 1,700 tested, 4% active. shares compounds with RGS16-Gao HTS. bead-based flow cytometry; actives lie on both sides; in the data active means response below about 74% or above about 130%; inactive means in between;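 further: Galphao activated as the GDP aluminium fluoride complex binding bead-coupled RGS16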
RGS4-Gao single = modulators of RGS4-Galphao protein binding, confirmation, biochemical, single concentration, multiplexed bead flow cytometry; 1,700 tested, 4% active; binding response (% of control), % at 10 µM; actives lie on both sides; shares compounds with RGS16-Gao HTS; in the data active means binding response below about 74% or above about 130%; inactive means in between
RGS19-Gao single = regulators of RGS19-Galphao binding, confirmation, biochemical, single point, multiplexed bead flow cytometry; shares compounds with RGS16-Gao HTS; bead-based flow cytometry RGS19-Galphao binding; actives lie on both sides; response (percent of control binding), % at 10 µM; 1,700 tested, 5% active; AID 1841, 2009; in the data active means response below about 50% or above about 160%; inactive means in between;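 further: 100% = no compound control and 0% = blank background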
* marks the source's active call; other numbers are inactive results; [ ] = dose if it differs, or a comment. Only some compounds are listed: those with a hit (about 1.2% of all), similar ones and a draw of the others. Unless noted, how the calls were made is not given here.

How did O=C(Nc1cccc2ncccc12)c1cccnc1 do in these assays?
GSH fluor: 17; Biotin-avidin: -1; RGS8-Gao single: 104; RGS7-Gao confirm: 110; RGS16-Gao conf: 98; RGS4-Gao single: 104; RGS19-Gao single: 83

How did Cc1ccc(C(=O)c2cc([N+](=O)[O-])ccc2N2CCOCC2)cc1 do in these assays?
RGS16-Gao HTS: 21*; RGS8-Gao reg: 85; Avidin bead fluor: 6; GSH fluor: 7; RGS7-Gao reg: 89; RGS4-Gao reg: 92; RGS-Gao: 92*; Biotin-avidin: 5; RGS8-Gao single: 101; RGS7-Gao confirm: 99; RGS16-Gao conf: 99; RGS4-Gao single: 99; RGS19-Gao single: 104

What do the screens show for `O=C(Nc1ccccc1)N1CCCN(c2ccc(C(F)(F)F)cc2[N+](=O)[O-])CC1`?
RGS16-Gao HTS: 21*; RGS8-Gao reg: 41*; Avidin bead fluor: 1; RGS7-Gao reg: inconclusive; RGS4-Gao reg: 23*; Biotin-avidin: -2; RGS8-Gao single: 102; RGS7-Gao confirm: 101; RGS16-Gao conf: 99; RGS4-Gao single: 103; RGS19-Gao single: 106

How did CC1C(=O)CC(c2ccccc2)NC1c1ccccc1 (configuration not stated) do in these assays?
RGS16-Gao HTS: 407*[activator]; RGS8-Gao reg: 125; Avidin bead fluor: 12; GSH fluor: 10; RGS7-Gao reg: 106; RGS4-Gao reg: 117; RGS-Gao: 117*; Biotin-avidin: -1; RGS8-Gao single: 101; RGS7-Gao confirm: 103; RGS16-Gao conf: 100; RGS4-Gao single: 103; RGS19-Gao single: 102

What do the screens show for `CC(=O)NC(C)c1ccc(Cl)c(Cl)c1` (configuration not stated)?
RGS16-Gao HTS: inactive; RGS8-Gao reg: 156*[activator]; Avidin bead fluor: 5; GSH fluor: 32; RGS7-Gao reg: 133; RGS4-Gao reg: 139; RGS-Gao: 139*

Results for CCOc1ccc(S(=O)(=O)N(C)c2ccc(OCC(=O)NCCc3ccc(OC)cc3)cc2)cc1 ?
RGS16-Gao HTS: 102; RGS8-Gao reg: 102; Avidin bead fluor: 10; RGS7-Gao reg: inconclusive; RGS4-Gao reg: 102

Results for COc1ccc(CNC(=O)CSCc2cccc(Cl)c2)cc1 ?
RGS16-Gao HTS: 101; RGS8-Gao reg: 100; Avidin bead fluor: 15; GSH fluor: 15; RGS7-Gao reg: 97; RGS4-Gao reg: 101

How did Cc1ccccc1OCC(=O)N(Cc1cccs1)C1CCS(=O)(=O)C1 (configuration not stated) do in these assays?
RGS16-Gao HTS: 99; RGS8-Gao reg: 94; Avidin bead fluor: 14; GSH fluor: 10; RGS7-Gao reg: 97; RGS4-Gao reg: 89

Results for CC(=O)c1ccc(NC(=O)C(C)OC(=O)c2ccc3c(c2)nc(C)n3-c2ccccc2)cc1 (configuration not stated) ?
RGS16-Gao HTS: 219*[activator]; RGS8-Gao reg: 132; Avidin bead fluor: 6; GSH fluor: 13; RGS7-Gao reg: 110; RGS4-Gao reg: 112; RGS-Gao: 112*; Biotin-avidin: -1; RGS8-Gao single: 104; RGS7-Gao confirm: 103; RGS16-Gao conf: 106; RGS4-Gao single: 105; RGS19-Gao single: 112

What do the screens show for `COc1ccc(/C(O)=C2\C(=O)C(=O)N(Cc3ccco3)C2c2cc(OC)ccc2OC)cc1` (configuration not stated)?
RGS16-Gao HTS: 21*; RGS8-Gao reg: 24*; Avidin bead fluor: 6; GSH fluor: 11; RGS7-Gao reg: 26*; RGS4-Gao reg: 31*; Biotin-avidin: -1; RGS8-Gao single: 100; RGS7-Gao confirm: 102; RGS16-Gao conf: 101; RGS4-Gao single: 100; RGS19-Gao single: 94

What do the screens show for `Cn1ncc2c(NNC(=O)c3ccc(Cl)cc3Cl)ncnc21`?
RGS16-Gao HTS: 80; RGS8-Gao reg: 97; Avidin bead fluor: 8; GSH fluor: 14; RGS7-Gao reg: 105; RGS4-Gao reg: 104

What do the screens show for `CSC1=NCCN1CCOc1ccccc1`?
RGS16-Gao HTS: 104; RGS8-Gao reg: 102; Avidin bead fluor: 12; GSH fluor: 13; RGS7-Gao reg: 107; RGS4-Gao reg: 104

Results for O=C(NCCCN1CCOCC1)c1ccc2c(c1)N(Cc1ccccc1)CCS2 ?
RGS16-Gao HTS: 98; RGS8-Gao reg: 100; Avidin bead fluor: 5; RGS7-Gao reg: inconclusive; RGS4-Gao reg: 102
